According to PubChem BioAssay (EPA / NIEHS):
Activity calls are given as the source filed them. Rule for the calls: active = hit-call score of the fitted dose curve at least 0.9, where 1 is the maximum; inactive = score below 0.9.

These compounds were tested on Nuclear factor erythroid 2-related factor 2 (Homo sapiens) (UniProt Q16236) (assay: LTEA_HepaRG_NFE2L2: Life Technologies and Expression Analysis (LTEA) Assay for Nuclear factor erythroid 2-related factor 2 (NFE2L2) Transcription Factor using HepaRG (AID 2283527;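 for outcome: TaqMan qRT-PCR transcript level normalised to ACTB GAPDH and POLR2A housekeeping genes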)). Settings: mRNA level, 48 h; actives raise or lower the signal.
Sequence of Nuclear factor erythroid 2-related factor 2 (Homo sapiens) (Q16236 whole entry, looked up): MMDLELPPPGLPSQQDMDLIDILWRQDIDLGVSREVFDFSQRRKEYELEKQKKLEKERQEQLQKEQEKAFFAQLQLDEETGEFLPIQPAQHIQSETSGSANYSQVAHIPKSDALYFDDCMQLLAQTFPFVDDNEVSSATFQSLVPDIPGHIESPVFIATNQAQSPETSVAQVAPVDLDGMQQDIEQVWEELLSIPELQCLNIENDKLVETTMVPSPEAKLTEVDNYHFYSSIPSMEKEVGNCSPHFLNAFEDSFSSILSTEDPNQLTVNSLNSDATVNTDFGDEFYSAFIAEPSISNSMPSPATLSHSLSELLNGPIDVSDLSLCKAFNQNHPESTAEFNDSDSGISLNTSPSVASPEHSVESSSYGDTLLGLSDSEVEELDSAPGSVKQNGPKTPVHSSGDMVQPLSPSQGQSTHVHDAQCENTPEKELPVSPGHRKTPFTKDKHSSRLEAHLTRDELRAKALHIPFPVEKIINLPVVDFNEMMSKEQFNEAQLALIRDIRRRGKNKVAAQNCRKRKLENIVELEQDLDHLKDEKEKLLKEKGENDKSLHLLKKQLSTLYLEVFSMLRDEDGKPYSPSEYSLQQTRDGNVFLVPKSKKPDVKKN
Procedure, shortened: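 Human liver HepaRG line treated in duplicate for 48 h with an eight-point series topping at 100 uM. Gene expression of NFE2L2 by qRT-PCR, bidirectionally fitted against the vehicle control.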
For `CCCCCc1ccc(N)cc1`, the outcome was “inactive”.
For `Cc1c2ccccc2c(C)c2c1ccc1ccccc12`, the AC50 was 90.5 µM (active).
`O=CCCCC=O` was tested, and the outcome was “inactive”.
For `Cc1cn([C@H]2C[C@H](N=[N+]=[N-])[C@@H](CO)O2)c(=O)[nH]c1=O`, the outcome was “inactive”.
For `Cc1occc1C(=O)Nc1ccc(C(=O)N2CCC(F)(F)/C(=C\C(=O)N3CCC(N4CCCCC4)CC3)c3ccccc32)cc1`, the outcome was “inactive”.
For `OC12N=C(c3ccccc3)SC1Cc1cc(Cl)ccc12` (stereo not given), the outcome was “inactive”.
In the case of `CC(C)(O)c1ccc(CNC(=O)c2cccnc2Oc2ccc3nonc3c2)cc1`, the outcome is reported as “inactive”.
With `O=C1CCC(C2CCCCC2)CC1` the outcome was “inactive”.
With `NCc1cccc(C2CCN(C(=O)c3ccc(C#Cc4ccccc4F)o3)CC2)c1` the outcome was “inactive”.
For `c1ccc2ccccc2c1`, the outcome was “inactive”.
For `O=C(O)Cn1c(=O)n(Cc2ccc(Br)cc2F)c(=O)c2ccc(Cl)cc21`, the outcome was “inactive”.
`C[C@]12CC[C@@H]3c4ccc(O)cc4CC[C@H]3[C@@H]1CCC2=O` was tested, and the outcome was “inactive”.
`OCCO` was tested, and the outcome was “inactive”.
For `COc1cc(C(=O)NC2CCN(C)CC2)ccc1Nc1ncc2c(n1)N(C1CCCC1)CC(F)(F)C(=O)N2C`, the AC50 was 25.4 µM (active).
With `O=C(OCCCCCCOC(=O)c1ccccc1)c1ccccc1` the outcome was “inactive”.
For `Cc1ncc(CO)c(CO)c1O`, the outcome was “inactive”.
With `COc1ccc2cc(S(=O)(=O)N[C@H](CC(=O)N[C@H](Cc3ccc(CN4[C@H](C)CCC[C@@H]4C)cc3)C(=O)N(C)C(C)C)c3ccc4c(c3)OCO4)ccc2c1` the AC50 was 21.8 µM (active).
In the case of `O=C(Nc1ccc(Cl)cc1)Nc1ccc(Cl)c(Cl)c1`, the outcome is reported as “inactive”.
In the case of `Cc1cc(F)ccc1-c1cc(N2CC[C@@H](O)[C@H]2CO)ncc1N(C)C(=O)C(C)(C)c1cc(C(F)(F)F)cc(C(F)(F)F)c1`, the AC50 is reported as 11.5 µM (active).
With `Cc1cccc2ccccc12` the outcome was “inactive”.
`CC1(C)NC(=O)N(c2ccc([N+](=O)[O-])c(C(F)(F)F)c2)C1=O` was tested, and the outcome was “inactive”.
For `CCCCCCCCN(C)CCCCCCCC`, the outcome was “inactive”.
`CO[C@H]1/C=C/O[C@@]2(C)Oc3c(C)c(O)c4c(O)c(c(/C=N/N5CCN(C)CC5)c(O)c4c3C2=O)NC(=O)/C(C)=C\C=C\[C@H](C)[C@H](O)[C@@H](C)[C@@H](O)[C@@H](C)[C@H](OC(C)=O)[C@@H]1C` was tested, and the outcome was “inactive”.
For `Cc1cc2c(cc1C(F)(F)F)N(C(=O)Nc1ccc(Oc3cccnc3C)nc1)CC2`, the outcome was “inactive”.
For `O=c1c(-c2ccc(O)cc2)coc2cc(O)cc(O)c12`, the outcome was “inactive”.
`Oc1ccc2ccccc2c1` was tested, and the outcome was “inactive”.
With `O=C(O)Cc1cc(I)c(Oc2ccc(O)c(I)c2)c(I)c1` the AC50 was 85.6 µM (active).
In the case of `CC(C)(C)c1csc(-c2cc3cc(OCc4ccccc4CC(=O)O)ccc3o2)n1`, the outcome is reported as “inactive”.
For `CC[C@@H]1C[C@H](N(Cc2cc(C(F)(F)F)cc(C(F)(F)F)c2)C(C)=O)c2cc(C(F)(F)F)ccc2N1C(=O)OC(C)C`, the outcome was “inactive”.
In the case of `CC[C@H](NC(=O)c1cc(F)ccc1NS(=O)(=O)c1cccc2cccnc12)c1ccccc1`, the outcome is reported as “inactive”.
`CCCC(=O)OCCC(C)C` was tested, and the outcome was “inactive”.
For `O=c1ccc2ccccc2o1`, the outcome was “inactive”.
For `Clc1ccccc1C(c1ccccc1)(c1ccccc1)n1ccnc1`, the AC50 was 14.5 µM (active).
With `CCN(Cc1cccc(S(=O)(=O)O)c1)c1ccc(C(=C2C=CC(=[N+](CC)Cc3cccc(S(=O)(=O)O)c3)C=C2)c2ccccc2S(=O)(=O)[O-])cc1` the outcome was “inactive”.
`CCN(CC)C(=O)c1cc(S(=O)(=O)Cc2ccccc2)c(N2CCC(c3ccccc3)CC2)cc1N(CC)CCN(C)C` was tested, and the AC50 was 29.1 µM (active).
With `O=C1O[C@H]([C@@H](O)CO)C(O)=C1O` the outcome was “inactive”.
`O=c1[nH]sc2ccccc12` was tested, and the outcome was “inactive”.
In the case of `CC(C)(c1cc(Br)c(O)c(Br)c1)c1cc(Br)c(O)c(Br)c1`, the outcome is reported as “inactive”.

Each compound was assayed on succinate dehydrogenase complex iron sulfur subunit B (SDHB), SDHB (gene 6390) (assay: LTEA_HepaRG_SDHB: Life Technologies and Expression Analysis (LTEA) Assay for succinate dehydrogenase complex iron sulfur subunit B (SDHB) using HepaRG (AID 2283528)). Settings: mRNA level, 48 h; actives raise or lower the signal.
Procedure, shortened: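 A human HepaRG culture in serum-free induction medium received test chemicals for 48 h over an eight-point range capped at 100 uM. SDHB expression change was quantified by qRT-PCR.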
With `CCCCCc1ccc(N)cc1` the outcome was “inactive”.
In the case of `Cc1c2ccccc2c(C)c2c1ccc1ccccc12`, the outcome is reported as “inactive”.
In the case of `O=CCCCC=O`, the outcome is reported as “inactive”.
With `Cc1cn([C@H]2C[C@H](N=[N+]=[N-])[C@@H](CO)O2)c(=O)[nH]c1=O` the outcome was “inactive”.
For `Cc1occc1C(=O)Nc1ccc(C(=O)N2CCC(F)(F)/C(=C\C(=O)N3CCC(N4CCCCC4)CC3)c3ccccc32)cc1`, the outcome was “inactive”.
For `OC12N=C(c3ccccc3)SC1Cc1cc(Cl)ccc12` (stereo not given), the outcome was “inactive”.
In the case of `CC(C)(O)c1ccc(CNC(=O)c2cccnc2Oc2ccc3nonc3c2)cc1`, the outcome is reported as “inactive”.
For `NCc1cccc(C2CCN(C(=O)c3ccc(C#Cc4ccccc4F)o3)CC2)c1`, the outcome was “inactive”.
`c1ccc2ccccc2c1` was tested, and the outcome was “inactive”.
With `O=C(O)Cn1c(=O)n(Cc2ccc(Br)cc2F)c(=O)c2ccc(Cl)cc21` the outcome was “inactive”.
In the case of `C[C@]12CC[C@@H]3c4ccc(O)cc4CC[C@H]3[C@@H]1CCC2=O`, the outcome is reported as “inactive”.
With `OCCO` the outcome was “inactive”.
For `COc1cc(C(=O)NC2CCN(C)CC2)ccc1Nc1ncc2c(n1)N(C1CCCC1)CC(F)(F)C(=O)N2C`, the AC50 was 12.7 µM (active).
In the case of `O=C(OCCCCCCOC(=O)c1ccccc1)c1ccccc1`, the outcome is reported as “inactive”.
With `Cc1ncc(CO)c(CO)c1O` the outcome was “inactive”.
`COc1ccc2cc(S(=O)(=O)N[C@H](CC(=O)N[C@H](Cc3ccc(CN4[C@H](C)CCC[C@@H]4C)cc3)C(=O)N(C)C(C)C)c3ccc4c(c3)OCO4)ccc2c1` was tested, and the AC50 was 22 µM (active).
In the case of `O=C(Nc1ccc(Cl)cc1)Nc1ccc(Cl)c(Cl)c1`, the AC50 is reported as 13.2 µM (active).
`Cc1cc(F)ccc1-c1cc(N2CC[C@@H](O)[C@H]2CO)ncc1N(C)C(=O)C(C)(C)c1cc(C(F)(F)F)cc(C(F)(F)F)c1` was tested, and the AC50 was 75.1 µM (active).
With `Cc1cccc2ccccc12` the outcome was “inactive”.
For `CC1(C)NC(=O)N(c2ccc([N+](=O)[O-])c(C(F)(F)F)c2)C1=O`, the AC50 was 50 µM (active).
`CCCCCCCCN(C)CCCCCCCC` was tested, and the outcome was “inactive”.
For `CO[C@H]1/C=C/O[C@@]2(C)Oc3c(C)c(O)c4c(O)c(c(/C=N/N5CCN(C)CC5)c(O)c4c3C2=O)NC(=O)/C(C)=C\C=C\[C@H](C)[C@H](O)[C@@H](C)[C@@H](O)[C@@H](C)[C@H](OC(C)=O)[C@@H]1C`, the outcome was “inactive”.
For `Cc1cc2c(cc1C(F)(F)F)N(C(=O)Nc1ccc(Oc3cccnc3C)nc1)CC2`, the outcome was “inactive”.
With `O=c1c(-c2ccc(O)cc2)coc2cc(O)cc(O)c12` the outcome was “inactive”.
In the case of `Oc1ccc2ccccc2c1`, the outcome is reported as “inactive”.
In the case of `O=C(O)Cc1cc(I)c(Oc2ccc(O)c(I)c2)c(I)c1`, the outcome is reported as “inactive”.
For `CC(C)(C)c1csc(-c2cc3cc(OCc4ccccc4CC(=O)O)ccc3o2)n1`, the AC50 was 84.8 µM (active).
In the case of `CC[C@@H]1C[C@H](N(Cc2cc(C(F)(F)F)cc(C(F)(F)F)c2)C(C)=O)c2cc(C(F)(F)F)ccc2N1C(=O)OC(C)C`, the outcome is reported as “inactive”.
For `CC[C@H](NC(=O)c1cc(F)ccc1NS(=O)(=O)c1cccc2cccnc12)c1ccccc1`, the outcome was “inactive”.
With `CCCC(=O)OCCC(C)C` the outcome was “inactive”.
With `O=c1ccc2ccccc2o1` the outcome was “inactive”.
`Clc1ccccc1C(c1ccccc1)(c1ccccc1)n1ccnc1` was tested, and the AC50 was 90.5 µM (active).
In the case of `CCN(Cc1cccc(S(=O)(=O)O)c1)c1ccc(C(=C2C=CC(=[N+](CC)Cc3cccc(S(=O)(=O)O)c3)C=C2)c2ccccc2S(=O)(=O)[O-])cc1`, the outcome is reported as “inactive”.
With `CCN(CC)C(=O)c1cc(S(=O)(=O)Cc2ccccc2)c(N2CCC(c3ccccc3)CC2)cc1N(CC)CCN(C)C` the outcome was “inactive”.
In the case of `O=C1O[C@H]([C@@H](O)CO)C(O)=C1O`, the outcome is reported as “inactive”.
`O=c1[nH]sc2ccccc12` was tested, and the outcome was “inactive”.
`CC(C)(c1cc(Br)c(O)c(Br)c1)c1cc(Br)c(O)c(Br)c1` was tested, and the outcome was “inactive”.
